Among the data in PubChem BioAssay (NCATS) are Potency and outcome values, retold here.

Test [1] is described as follows: qHTS to identify inhibitors of the type 1 interferon - major histocompatibility complex class I in skeletal muscle: primary screen against the NCATS LOPAC collection (AID 1347405).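 Also: lytic HiBiT luminescence reporting HLA-B protein level.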 Also: potency is read from the fitted curve at half-maximal effect. The method, boiled down:
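Cells: C25cl48 human myoblasts, HiBiT-tagged HLA-B*08:01, stimulated with IFN-beta 4.0 ng/ml. Compounds are titrated 1:4.3 over 7 points from 46 uM final and incubated 24 hrs; endogenous MHC class I is quantified by HiBiT lytic luminescence.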
On the technique in general: In qHTS, concentration-response curves come from the screen itself.

The nature of test [2]: qHTS for inhibitors of adenylyl cyclases using a fission yeast platform: a pilot screen against the NCATS LOPAC library (AID 1347410). Summed up: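 S. pombe CHP2027 (AC9-GNAS-PDE4D2) carrying PKA-repressed fbp1-GFP, incubated 18 h at 30C in EMM with LOPAC compounds at up to 57 uM. GFP gain-of-signal read by laser scanning cytometry; DMSO negative control.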
Test [3] is described as follows: Validation qHTS assay for inhibitors of Activation Induced Cytidine Deaminase (AID): UDG Counterscreen signal (AID 1347427). Summed up:
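Counterscreen read of UDG activity (2 U/mL, 4/3x) in the FRET deamination format with AID (1 uM, 4/3x), DJC20/DJC23 substrates (250 nM, 4x), 4 h at room temperature. NaOH stop, fluorescence at 560 ex/665 em.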

Test [4] addresses Single-stranded DNA cytosine deaminase (Homo sapiens) (UniProt Q9GZX7). The experiment in a line: Validation qHTS assay for inhibitors of Activation Induced Cytidine Deaminase (AID): AID signal (AID 1347429). Also: potency is read from the fitted curve at half-maximal effect. Summed up:
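In this coupled qHTS, AID deaminates a FRET-labelled ssDNA substrate in the presence of UDG over 4 hr at room temperature. Compounds span up to 114 uM final.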

Test [5] in a line: Primary qHTS for inhibitors of La Crosse Virus (LACV) - induced cell death in SH-SY5Y cells (AID 1508616). Also: potency is read from the fitted curve at half-maximal effect. Summed up:
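Readout was luminescence from ATPLite 1step added after a 6-day LACV infection (0.01 MOI) of SH-SY5Y cells that had received pin-transferred compound 24 hr after seeding.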

Inconclusive results are not listed. The source made the active and inactive calls. Calls follow the shape of the dose curve; as a rule, active = well fitted curve in the direction sought with a large enough effect; inconclusive = small, poorly fitted or top-dose-only effect, or another doubt; inactive = no such curve, though single readings can be large; an effect the other way counts as inactive or inconclusive.

Single-stranded DNA cytosine deaminase (Homo sapiens), sequence (Q9GZX7 whole entry, looked up): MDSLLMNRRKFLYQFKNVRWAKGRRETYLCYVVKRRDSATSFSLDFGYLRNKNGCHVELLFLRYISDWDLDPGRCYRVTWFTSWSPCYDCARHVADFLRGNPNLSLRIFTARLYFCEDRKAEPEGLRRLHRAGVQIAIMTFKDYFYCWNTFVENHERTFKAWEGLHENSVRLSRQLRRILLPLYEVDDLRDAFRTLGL

`OCC1O[C@H]([S-])[C@H](O)[C@@H](O)[C@@H]1O.[Au+]` (stereo partly drawn): the Potency in test [1] was 17.8 µM (active); in test [4], 12.6 µM (active). For the same compound, the compound was classed as inactive in test [2]. Besides, the Potency entry in test [3] and in test [5] was “inactive” throughout.

Consider `Oc1ccccc1O`, for which the Potency entry in test [1], in test [3] and in test [4] was “inactive” in each case. In addition, in test [2], the outcome was inactive. Moreover, the Potency in test [5] is 2 µM (active).

For the compound `CN1CCc2cc(NC(=O)Nc3cccnc3)ccc21`, the Potency entry in test [1], in test [3], in test [4] and in test [5] was “inactive” in each case. Further, the result in test [2] was inactive.

As to `O=C(O)CC[C@@H](C(=O)O)N1C(=O)c2ccccc2C1=O`, the Potency result in test [1], in test [3] and in test [5] was “inactive” in each case. Moreover, the compound was classed as inactive in test [2].

In the case of `NCC1OC(O[C@H]2[C@H](O)[C@@H](OC3C(O)C(N)CC(N)C3OC3OC(CO)C(O)C(O)C3N)O[C@@H]2CO)C(N)C(O)C1O` (stereo partly drawn), the Potency entry in test [1], in test [3], in test [4] and in test [5] was “inactive” throughout. The outcome in test [2] was inactive.

Turning to `CCCN(CC1CC1)c1nc(C)nc(Nc2c(Cl)cc(Cl)cc2Cl)c1Cl`, the Potency entry in test [1], in test [3], in test [4] and in test [5] was “inactive” each time. Further, the call in test [2] was inactive.

As to `Nc1ncnc2c1ncn2[C@@H]1O[C@H](COP(=O)(O)CP(=O)(O)OP(=O)(O)O)[C@@H](O)[C@H]1O`, the Potency result in test [1], in test [3], in test [4] and in test [5] was “inactive” in each case. Also, the outcome in test [2] was inactive.

In the case of `Cc1ccc(S(=O)(=O)/C=C/C#N)cc1`, the values for the Potency in test [1] and in test [5] were 12.6 µM (active) and 1.41 µM (active), respectively. The compound was classed as inactive in test [2]. Besides, the Potency entry in test [3] and in test [4] was “inactive” in each case.

As to `COc1cccc(OC)c1OCCNCC1COc2ccccc2O1` (stereo not drawn), the Potency entry in test [1], in test [3], in test [4] and in test [5] was “inactive” throughout. The result in test [2] was inactive.

Turning to `CN1C2CC(OC(=O)[C@H](CO)c3ccccc3)CC1C1OC12` (stereo partly drawn), the Potency entry in test [1], in test [3], in test [4] and in test [5] was “inactive” in each case. Besides, the call in test [2] was inactive.

Consider `Nc1nc(Cl)nc2c1ncn2[C@@H]1O[C@H](COP(=O)(O)OP(=O)(O)OP(=O)(O)O)[C@@H](O)[C@H]1O`, for which the Potency result in test [1], in test [3] and in test [4] was “inactive” in each case. In test [2], the outcome was inactive.
